# Measured values as given in PubChem BioAssay (NCATS).
# Where “and” joins values, the source holds several entries; their conditions need not be identical. Identical values can stand only once. Inconclusive results are not listed. Where a call stands in place of a potency, no number is given. Calls of active or inactive are those of the source. Unless noted, calls come from the whole dose curve; as a rule, active = well fitted curve in the direction sought with a large enough effect; inconclusive = small, poorly fitted or top-dose-only effect, or another doubt; inactive = no such curve, though single readings can be large; an effect the other way counts as inactive or inconclusive. Residues, ends and D or L forms follow the SMILES beside them. *: point of attachment. Cbz = O=C(OCc1ccccc1)*; CH2Cl = ClC*
# Tests used:
# [1] = target: Aldehyde dehydrogenase, mitochondrial (Homo sapiens) (UniProt P05091); assay: qHTS for Inhibitors of the Aldehyde Dehydrogenase Family (ALDH2) Confirmatory screens (AID 2061303; active = well fitted inhibition curve with a large enough effect; title and protocol of this record describe different tests; note: nearly all actives have a fitted effect of over 45% in size; note: potency is the fitted concentration of half-maximal effect); settings: ALDH inhibition qHTS; series mostly up to 45.4 µM
# [2] = qHTS for Inhibitors of the Aldehyde Dehydrogenase Family (ALDH1A2, ALDH1A3, ALDH2, ALDH3A1) (AID 2061307); settings: ALDH inhibition qHTS; series mostly up to 50.3 µM; note: nearly all actives have a fitted effect of over 50% in size; for potency: test system not described further here; potency is the fitted concentration of half-maximal effect
# [3] = target: Retinaldehyde dehydrogenase 3 (Homo sapiens) (UniProt P47895); assay: qHTS for Inhibitors of the Aldehyde Dehydrogenase Family (ALDH1A3) Confirmatory screens (AID 2061311); settings: ALDH inhibition qHTS; series mostly up to 46 µM; note: nearly all actives have a fitted effect of over 60% in size; note: potency is the fitted concentration of half-maximal effect
# [4] = target: Retinal dehydrogenase 2 (Homo sapiens) (UniProt O94788); assay: qHTS for Inhibitors of the Aldehyde Dehydrogenase Family (ALDH1A2) Confirmation screens (AID 2061314); settings: ALDH1A2 enzyme inhibition qHTS confirmation; series mostly up to 45.9 µM; note: nearly all actives have a fitted effect of over 65% in size; note: potency is the fitted concentration of half-maximal effect
# [5] = target: Retinaldehyde dehydrogenase 3 (Homo sapiens) (UniProt P47895); assay: qHTS for Inhibitors of the Aldehyde Dehydrogenase Family (ALDH1A3) Primary screen (AID 2061315); settings: ALDH inhibition qHTS; series mostly up to 56 µM
# [6] = target: Aldehyde dehydrogenase 1A1 (Homo sapiens) (UniProt P00352); assay: qHTS for Inhibitors of the Aldehyde Dehydrogenase Family (ALDH1A1) Confirmatory screens (AID 2061316); settings: ALDH inhibition qHTS; series mostly up to 47.3 µM; note: nearly all actives have a fitted effect of over 65% in size; note: potency is the fitted concentration of half-maximal effect
# [7] = BET inhibitor-based combinations targeting novel dependencies in MECOM-rearranged (r) AML: AML-194 cell line (AID 2202237; note: nearly all actives have a fitted effect of over 40% in size); settings: AML-194 (MECOM-r AML) viability, CellTiter-Glo, 48 h; series mostly up to 46 µM
# Procedure, shortened: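 Viability of cells (500 per well) is scored by luminescent CellTiter-Glo at 48 hr post-dosing. Eleven-point titrations are normalized to DMSO and empty controls and reduced to AUC values.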
Structure (SMILES),Potency [1],Potency [2],Potency [3],Potency [4],Potency [5],Potency [6],Potency [7]
CC(C)(C)OC(=O)N1CCN(c2ccc(NCc3cncc(-c4ccc(C#N)cc4)c3)cc2)CC1,1.79 µM (active),0.634 µM (active),inactive,inactive,inactive,inactive,–
CC(C)C[C@H](NC(=O)CNC(=O)OCc1ccccc1)C(=O)N[C@@H](Cc1ccccc1)C(=O)CCl (Cbz-Gly-Leu-Phe-CH2Cl),inactive,inactive,inactive,8.96 µM (active),inactive,inactive,–
O=C(O)c1cccc(-n2[nH]c(-c3ccccc3)cc2=O)c1,11.2 µM (active),5.01 µM (active),15.8 µM (active),7.98 µM (active),–,25.1 µM (active),–
COc1ccc(-c2ccc(CNc3ccc(N4CCN(C(=O)OC(C)(C)C)CC4)cc3)o2)cc1,1.13 µM (active),inactive,inactive,11.3 µM (active),inactive,11.3 µM (active),–
Cc1nc(SCC(=O)c2ccc(F)cc2)n[nH]1,inactive,inactive,inactive,inactive,inactive,inactive,–
O=C(Nc1cc(Cc2ccccc2)ccn1)c1ccc(-c2cccc([N+](=O)[O-])c2)o1,11.2 µM (active),7.08 µM (active),7.94 µM (active),5.01 µM (active),inactive,–,–
Cc1cccc(CNc2ccnc(-c3cccc4ccccc34)n2)c1,inactive,inactive,inactive,inactive,inactive,inactive,–
Cc1c(NC(=O)c2cc3c(s2)CCCC3)cccc1-c1cn(C)c(=O)c(Nc2ccc(C3C(=O)N(C)CCN3C)cc2)n1 (stereo unspecified),inactive,10 µM (active),2 µM (active) and 7.94 µM (active),inactive,inactive,–,inactive
